The values that follow come from PubChem BioAssay (NCATS).

“And” between values parts separate entries of the source, which are not always exact repeats. Identical values can stand only once. Unmarked numbers belong to inactive results. Inconclusive results are not listed. The source made the active and inactive calls. Unless noted, calls follow the shape of the dose curve; as a rule, active = well fitted curve in the direction sought with a large enough effect; inconclusive = small, poorly fitted or top-dose-only effect, or another doubt; inactive = no such curve, though single readings can be large; an effect the other way counts as inactive or inconclusive.

The nature of test [1]: Cell Viability - Jurkat (AID 426;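 active = dose-dependent loss of cell ATP signal giving a full or clear fitted curve, ranked by lower potency value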; also: potency is read from the fitted curve at half-maximal effect). To be noted: qHTS. The procedure, abridged: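 qHTS, 1536-well; Jurkat E6-1, 5000 cells/well, complete medium; cpd 40 hr, 37 °C; CellTiter-Glo 20 min RT; luminescence. AC50 by Hill fit.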
A short description of test [2]: Cell Viability - Hek293 (AID 427;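 active = compounds whose dose-response curve shows a full or clear partial loss of cell viability, called from curve shape rather than a numeric limit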;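 also: potency is read from the fitted curve at half-maximal effect; cells exposed to compound for 40 hours at 37 °C before reading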). The following applies: qHTS. The procedure, abridged:
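HEK293 cells in complete medium were exposed to compound for 40 hr at 37 °C, then cellular ATP was read by CellTiter-Glo luminescence. Data were normalized to DMSO (basal) and 100 uM tamoxifen (100% inhibition), and AC50 came from Hill fits.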

Test [3] is described as follows: Cellular Toxicity (caspase-3) BJ (AID 658). To be noted: BJ fibroblasts, luminescence; Potency: caspase-3 activation; series mostly up to 91.7 µM. An outline of the steps: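 Readout: Caspase-Glo 3/7 luminescence increase in BJ cells after 16 hr treatment at 37 °C. Staurosporine and tamoxifen served as positive controls; AC50 values came from Hill modelling of data normalized to DMSO and 10 uM staurosporine.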

Test [4] is described as follows: Cellular Toxicity (caspase-3) MRC-5 (AID 659). To be noted: MRC-5 cells, luminescence, normalized: DMSO 0%, 10 µM staurosporine 100%; series mostly up to 91.7 µM. An outline of the steps: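 Concentration-dependent caspase 3/7 activation is measured in human normal lung fibroblasts (MRC-5) following 16-hour treatment. AC50 values come from standard Hill-equation modeling of luminescence normalized to DMSO and 10 uM staurosporine.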

Test [5] addresses Glucocorticoid receptor (Homo sapiens) (UniProt P04150). The experiment in a line: qHTS assay for small molecule agonists of glucocorticoid receptor signaling (AID 588532; active = well fitted curve in the direction sought with a large enough effect in the signal ratio, with a control signal flat; the % refers to the signal ratio;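 also: 100% = dexamethasone at 0.1 µM and 0% = DMSO only wells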). To be noted: HeLa MMTV-bla, beta-lactamase ratio, agonist, 18 h; active compounds read high; percent of dexamethasone control, DMSO zero. An outline of the steps: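 Using MMTV-bla HeLa cells in medium with 1% stripped FBS and 25 mM HEPES, compounds were titrated and incubated overnight-length (18 h). Beta-lactamase cleavage of CCF4 was quantified by dual-emission fluorescence.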

Test [6] deals with Vitamin D3 receptor (Homo sapiens) (UniProt P11473). The experiment in a line: qHTS assay for small molecule antagonists of vitamin D receptor signaling (AID 588541; calls by dose curve;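 also: receptor activated by calcitriol during compound treatment; % is scaled to controls: 0 for no effect and ±100 for the full control effect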). To be noted: HEK293T VDR-UAS-bla, beta-lactamase ratio, antagonist mode; series mostly up to 76.7 µM. The procedure, abridged:
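Antagonist-mode beta-lactamase reporter assay: HEK293T VDR-UAS-bla cells were exposed to titrated compound alongside 1-alpha,25-dihydroxyvitamin D3 at 3 nM final for 16 h. Values were normalized to the 50 nM agonist control and DMSO basal, with IC50 and efficacy from Hill equation fits.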

The target is the same in test [7]. Briefly: qHTS assay for small molecule agonists of vitamin D receptor signaling (AID 588543; calls by dose curve;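 also: 0% = DMSO basal and 100% = reference agonist control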). The following applies: HEK293T VDR-UAS-bla, beta-lactamase ratio, 16 h; series mostly up to 76.8 µM. The procedure, abridged:
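β-lactamase reporter, VDR-UAS-bla HEK293T, agonist mode. Cells plated 5 h at 37 °C, compound titration 16 h at 37 °C, CCF4 dye 2 h RT, ratio 460/530 nm. Hill fit → EC50, efficacy vs 50 nM 1α,25-(OH)2D3.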

For test [8], the target named is Thyroid hormone receptor beta (Homo sapiens) (UniProt P10828). The experiment in a line: qHTS assay for small molecule agonists of thyroid hormone receptor beta signaling (AID 588545; calls by dose curve). To be noted: TR-UAS-bla GripTite HEK 293, beta-lactamase ratio, agonist mode, 18 h; series mostly up to 76.7 µM. The procedure, abridged: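 Cells (2500/well) were seeded, incubated 4 hrs at 37 C, dosed with a compound series, incubated 18 hrs, loaded with CCF4 dye for 2 hrs at RT, then read for fluorescence. Data were scaled between DMSO (0%) and 10 nM T3 (100%).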

For test [9], the target named is Voltage-gated inwardly rectifying potassium channel KCNH2 (Homo sapiens) (UniProt Q12809). The experiment in a line: qHTS Assay for Small Molecule Inhibitors of the Human hERG Channel Activity (AID 588834).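 Also: top concentration of the series differs between compounds; % is scaled to controls: 0 for no effect and ±100 for the full control effect; lower thallium flux fluorescence means stronger hERG block; nearly all actives have a fitted effect of over 50% in size.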 To be noted: U2OS BacMam hERG, FluxOR thallium flux fluorescence; series mostly up to 92.2 µM. The procedure, abridged: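 Concentration-response qHTS measuring drop in thallium-sensitive dye signal. U2OS cells carrying BacMam hERG; compound exposure ~10 min, then stimulation buffer and 2 min read at 1 sec intervals.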

A short description of test [10]: qHTS assay for small molecule activators of the p53 signaling pathway (AID 651743; active = well fitted activation curve with a large enough effect in the signal ratio, not every such curve was filed as active; the % refers to the signal ratio; also: % of control where 0% means no effect). To be noted: HCT-116 p53RE-bla, beta-lactamase FRET ratio, 16 h; activation: active compounds read high. The procedure, abridged: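 Read-out is fluorescence intensity from the LiveBLAzer B/G FRET substrate, added for 2 hours at room temperature after HCT-116 p53RE-bla cells had been incubated with compounds for 16 hours at 37 C.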

Test [11] can be described thus: qHTS assay for small molecule activators of the nuclear factor-kappa B (NF-kB) signaling pathway (AID 651749; active = well fitted activation curve with a large enough effect in the signal ratio; the % refers to the signal ratio; also: % of control where 0% means no effect). The following applies: NF-kB-bla ME-180 cells, beta-lactamase FRET ratio, 16 h; active compounds read high. An outline of the steps:
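Readout: beta-lactamase reporter driven by an NF-kB response element, detected fluorescently as loss of FRET. Cells were the ME-180 line, treated 16 hr at 37C with pin-transferred compound.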

Test [12] is described as follows: qHTS assay for small molecule disruptors of the mitochondrial membrane potential - 1 hr assay (AID 651754; calls by dose curve; also: nearly all actives have a fitted effect of over 35% in size; also: potency is read from the fitted curve at half-maximal effect). The following applies: series mostly up to 92.2 µM. The procedure, abridged: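 HepG2, 2,000 cells/well, overnight attachment; cpd or DMSO 1 hr, 37C/5% CO2; Mito-MPS dye 30 min, 37C; fluorescence monomer (490/535) and aggregate (540/590).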
The target in test [13] is Tumor necrosis factor (Homo sapiens) (UniProt P01375). The experiment in a line: qHTS assay to identify small molecules that stimulate Tumor Necrosis Factor-alpha (TNF-alpha) secretion (AID 651757; active = well fitted curve in the direction sought with a large enough effect in the signal ratio; the % refers to the signal ratio; also: 0% is about no effect). The following applies: Human cells, HTRF 665/615 ratio; series mostly up to 92.2 µM. The procedure, abridged:
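Read-out is HTRF, a TR-FRET sandwich of cryptate- and XL665-labeled anti-TNF-alpha antibodies detecting cytokine secreted by THP-1 cells. Cells had been incubated with test compounds at 37 C for 17 hrs beforehand.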

The target of test [14] is Nuclear receptor ROR-gamma (Homo sapiens) (UniProt P51449). The experiment in a line: qHTS assay for small molecule antagonists of the retinoid-related orphan receptor gamma (ROR-gamma) signaling pathway (AID 651802).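 Also: luciferase reporter luminescence driven by ROR response element; % is scaled to controls: 0 for no effect and ±100 for the full control effect; nearly all actives have a fitted effect of over 60% in size.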 To be noted: ROR-gamma antagonist cell reporter assay; series mostly up to 92.2 µM. An outline of the steps:
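CHO, TET-inducible ROR + RORE-LUC reporter, 1536-well qHTS. Compound pinned, doxycycline added, 16hr 37C/5% CO2. ONE-Glo, 30 min RT, luminescence; signal drop scored as antagonism.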

A short description of test [15]: qHTS assay for small molecule antagonists of the retinoid-related orphan receptor gamma (ROR-gamma) signaling pathway - cell viability counter screen (AID 720652; active = well fitted curve in the direction sought with a large enough effect in the repeat runs; an effect the other way counts as inactive or inconclusive;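 also: compound exposure lasted 16 hr before ATP read; % is scaled to controls: 0 for no effect and ±100 for the full control effect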). To be noted: RORgamma reporter cell line viability counter screen; series mostly up to 92.2 µM. An outline of the steps: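 Luminescence from CellTiter-Glo after 30 min at room temperature reported cellular ATP as the cytotoxicity measure. Cells were the CHO reporter line with doxycycline-induced ROR-gamma expression, exposed to compound for 16 hr at 37 C.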

Test [16] can be described thus: Cell Viability - SH-SY5Y (AID 544).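 Also: 0% = DMSO alone and -100% = 100 µM tamoxifen; nearly all actives have a fitted effect of over 55% in size.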 The following applies: SH-SY5Y neuroblastoma cell viability; viability change, negative = cytotoxic: at 92.2 µM (top of the series). The procedure, abridged:
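Luminescent ATP read-out (CellTiter-Glo) measures loss of viable SH-SY5Y neuroblastoma cells after 40 hr compound exposure at 37 °C. AC50 values derive from standard Hill modelling of qHTS concentration-response data.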

The target in test [17] is Cytochrome P450 3A4 (Homo sapiens) (UniProt P08684). Briefly: qHTS Assay for Inhibitors and Substrates of Cytochrome P450 3A4 (AID 884). Also: nearly all actives have a fitted effect of over 50% in size. Also: potency is read from the fitted curve at half-maximal effect. The following applies: recombinant CYP3A4, Luciferin-PPXE luminescence; series mostly up to 57.1 µM. An outline of the steps: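 20 nM human CYP3A4 with 25 uM Luciferin-PPXE (at KM) in 200 mM KPO4, preincubated 10 min with compound; NADPH regeneration started a 60 min RT reaction. Luciferin detected by luminescence, normalized to 57 uM ketoconazole as full inhibition.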

Test [18] can be described thus: qHTS assay for small molecule agonists of the antioxidant response element (ARE) signaling pathway (AID 651741; active = well fitted activation curve with a large enough effect in the signal ratio; the % refers to the signal ratio; also: potency is read from the fitted curve at half-maximal effect; as to activation: % of control where 0% means no effect). The following applies: HepG2 ARE-bla reporter, beta-lactamase FRET ratio, 16 h; series mostly up to 96 µM. The procedure, abridged:
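Quantitative HTS in HepG2 cells stably expressing an ARE-beta-lactamase reporter; 16 h compound exposure at 37 C, followed by 2 h room-temperature incubation with LiveBLAzer B/G FRET substrate and fluorescence measurement.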

A short description of test [19]: qHTS assay for small molecule activators of the human pregnane X receptor (PXR) signaling pathway (AID 720659; call rule not given here; also: 0% is about no effect). To be noted: DPX-2 HepG2 CYP3A4-luciferase, 24 h; series mostly up to 92.3 µM.
The nature of test [20]: Cell Viability - NIH 3T3 (AID 541).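 Also: plate controls were DMSO alone for no effect and tamoxifen positive control for full effect; nearly all actives have a fitted effect of over 25% in size.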 The following applies: NIH 3T3 cell viability, qHTS; activity change, negative = cytotoxicity: at 92.2 µM (top of the series). An outline of the steps: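 Luminescent ATP signal (CellTiter-Glo) served as the viability read-out after NIH 3T3 cells were exposed to compounds over a concentration range for 40 hr at 37 °C. Hill-equation modelling of concentration-response data gave AC50.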

Chain of Vitamin D3 receptor (Homo sapiens) (P11473 whole entry, looked up): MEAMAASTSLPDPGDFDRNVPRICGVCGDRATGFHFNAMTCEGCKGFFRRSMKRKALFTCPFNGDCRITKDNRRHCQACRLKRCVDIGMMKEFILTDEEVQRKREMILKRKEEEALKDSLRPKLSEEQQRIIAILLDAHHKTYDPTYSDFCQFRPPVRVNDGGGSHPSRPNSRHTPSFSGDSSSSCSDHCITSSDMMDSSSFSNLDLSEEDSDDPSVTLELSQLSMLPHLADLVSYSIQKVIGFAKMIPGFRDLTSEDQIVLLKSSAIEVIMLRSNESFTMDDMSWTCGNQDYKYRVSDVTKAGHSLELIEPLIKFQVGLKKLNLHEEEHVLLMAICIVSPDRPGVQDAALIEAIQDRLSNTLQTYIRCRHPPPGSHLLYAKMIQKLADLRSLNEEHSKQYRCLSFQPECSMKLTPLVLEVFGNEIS
Chain of Glucocorticoid receptor (Homo sapiens) (P04150 whole entry, looked up): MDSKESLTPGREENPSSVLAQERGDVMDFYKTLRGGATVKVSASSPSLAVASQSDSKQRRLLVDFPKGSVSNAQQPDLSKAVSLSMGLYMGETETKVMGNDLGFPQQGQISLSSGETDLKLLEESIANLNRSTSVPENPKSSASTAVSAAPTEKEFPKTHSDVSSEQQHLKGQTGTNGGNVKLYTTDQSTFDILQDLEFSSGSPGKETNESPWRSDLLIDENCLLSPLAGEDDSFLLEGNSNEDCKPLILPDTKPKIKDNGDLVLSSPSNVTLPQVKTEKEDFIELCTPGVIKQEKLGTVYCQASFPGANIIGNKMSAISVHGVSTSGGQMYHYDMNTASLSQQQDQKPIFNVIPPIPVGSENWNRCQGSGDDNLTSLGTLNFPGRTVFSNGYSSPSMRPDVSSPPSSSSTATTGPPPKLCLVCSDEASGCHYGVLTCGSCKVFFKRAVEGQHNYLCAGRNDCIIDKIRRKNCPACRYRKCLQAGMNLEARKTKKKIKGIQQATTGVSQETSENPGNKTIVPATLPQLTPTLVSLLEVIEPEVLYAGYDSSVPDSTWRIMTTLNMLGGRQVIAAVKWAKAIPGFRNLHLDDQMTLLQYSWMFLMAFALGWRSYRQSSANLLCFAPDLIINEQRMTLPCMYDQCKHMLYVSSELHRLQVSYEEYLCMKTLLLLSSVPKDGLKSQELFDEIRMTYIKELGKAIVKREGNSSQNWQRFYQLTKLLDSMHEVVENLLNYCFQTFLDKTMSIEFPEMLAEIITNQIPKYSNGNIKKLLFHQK
Chain of Cytochrome P450 3A4 (Homo sapiens) (P08684 whole entry, looked up): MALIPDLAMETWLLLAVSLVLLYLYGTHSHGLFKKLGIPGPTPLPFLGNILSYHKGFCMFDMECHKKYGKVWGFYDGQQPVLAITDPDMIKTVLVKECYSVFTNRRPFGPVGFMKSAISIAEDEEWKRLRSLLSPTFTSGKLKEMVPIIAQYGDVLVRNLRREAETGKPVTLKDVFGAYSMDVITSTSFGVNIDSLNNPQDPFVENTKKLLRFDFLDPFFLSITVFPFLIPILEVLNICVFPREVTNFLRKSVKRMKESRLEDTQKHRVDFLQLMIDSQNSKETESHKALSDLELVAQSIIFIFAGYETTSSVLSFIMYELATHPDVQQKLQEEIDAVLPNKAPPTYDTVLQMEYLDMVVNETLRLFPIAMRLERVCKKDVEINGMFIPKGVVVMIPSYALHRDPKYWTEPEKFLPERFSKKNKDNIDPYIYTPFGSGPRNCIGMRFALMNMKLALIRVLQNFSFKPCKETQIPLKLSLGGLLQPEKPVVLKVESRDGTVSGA
Chain of Tumor necrosis factor (Homo sapiens) (P01375 whole entry, looked up): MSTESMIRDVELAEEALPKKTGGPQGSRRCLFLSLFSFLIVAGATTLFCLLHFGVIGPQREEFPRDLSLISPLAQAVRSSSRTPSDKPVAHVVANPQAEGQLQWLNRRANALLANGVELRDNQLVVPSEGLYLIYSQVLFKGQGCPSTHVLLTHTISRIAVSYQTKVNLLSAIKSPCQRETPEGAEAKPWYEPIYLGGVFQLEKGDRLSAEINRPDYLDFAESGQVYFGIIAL
Chain of Thyroid hormone receptor beta (Homo sapiens) (P10828 whole entry, looked up): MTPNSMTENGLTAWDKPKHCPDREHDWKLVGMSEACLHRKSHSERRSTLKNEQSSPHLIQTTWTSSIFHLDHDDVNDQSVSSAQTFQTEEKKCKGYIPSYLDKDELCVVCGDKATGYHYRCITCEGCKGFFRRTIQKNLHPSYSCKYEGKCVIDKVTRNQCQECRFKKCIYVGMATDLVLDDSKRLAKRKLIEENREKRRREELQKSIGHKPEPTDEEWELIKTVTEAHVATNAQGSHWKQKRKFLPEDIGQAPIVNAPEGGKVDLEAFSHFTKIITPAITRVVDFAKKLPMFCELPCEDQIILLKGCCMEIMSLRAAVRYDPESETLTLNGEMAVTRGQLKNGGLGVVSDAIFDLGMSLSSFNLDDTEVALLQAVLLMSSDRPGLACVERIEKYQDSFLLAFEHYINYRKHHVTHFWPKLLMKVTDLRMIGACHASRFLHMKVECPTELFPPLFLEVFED
Chain of Nuclear receptor ROR-gamma (Homo sapiens) (P51449 whole entry, looked up): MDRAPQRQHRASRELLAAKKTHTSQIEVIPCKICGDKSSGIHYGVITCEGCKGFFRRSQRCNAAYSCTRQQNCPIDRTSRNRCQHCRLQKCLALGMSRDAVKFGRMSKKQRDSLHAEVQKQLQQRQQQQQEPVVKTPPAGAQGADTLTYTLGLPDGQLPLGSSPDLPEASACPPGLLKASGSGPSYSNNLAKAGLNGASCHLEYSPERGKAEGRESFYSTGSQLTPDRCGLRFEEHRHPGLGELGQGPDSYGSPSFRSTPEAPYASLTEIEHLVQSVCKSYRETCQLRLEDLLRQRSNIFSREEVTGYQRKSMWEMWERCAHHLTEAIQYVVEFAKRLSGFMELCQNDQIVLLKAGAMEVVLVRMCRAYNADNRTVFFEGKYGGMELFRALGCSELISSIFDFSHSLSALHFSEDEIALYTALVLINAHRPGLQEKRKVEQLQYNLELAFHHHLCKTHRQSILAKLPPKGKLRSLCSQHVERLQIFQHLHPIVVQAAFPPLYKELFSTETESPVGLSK
Chain of Voltage-gated inwardly rectifying potassium channel KCNH2 (Homo sapiens) (Q12809 whole entry, looked up): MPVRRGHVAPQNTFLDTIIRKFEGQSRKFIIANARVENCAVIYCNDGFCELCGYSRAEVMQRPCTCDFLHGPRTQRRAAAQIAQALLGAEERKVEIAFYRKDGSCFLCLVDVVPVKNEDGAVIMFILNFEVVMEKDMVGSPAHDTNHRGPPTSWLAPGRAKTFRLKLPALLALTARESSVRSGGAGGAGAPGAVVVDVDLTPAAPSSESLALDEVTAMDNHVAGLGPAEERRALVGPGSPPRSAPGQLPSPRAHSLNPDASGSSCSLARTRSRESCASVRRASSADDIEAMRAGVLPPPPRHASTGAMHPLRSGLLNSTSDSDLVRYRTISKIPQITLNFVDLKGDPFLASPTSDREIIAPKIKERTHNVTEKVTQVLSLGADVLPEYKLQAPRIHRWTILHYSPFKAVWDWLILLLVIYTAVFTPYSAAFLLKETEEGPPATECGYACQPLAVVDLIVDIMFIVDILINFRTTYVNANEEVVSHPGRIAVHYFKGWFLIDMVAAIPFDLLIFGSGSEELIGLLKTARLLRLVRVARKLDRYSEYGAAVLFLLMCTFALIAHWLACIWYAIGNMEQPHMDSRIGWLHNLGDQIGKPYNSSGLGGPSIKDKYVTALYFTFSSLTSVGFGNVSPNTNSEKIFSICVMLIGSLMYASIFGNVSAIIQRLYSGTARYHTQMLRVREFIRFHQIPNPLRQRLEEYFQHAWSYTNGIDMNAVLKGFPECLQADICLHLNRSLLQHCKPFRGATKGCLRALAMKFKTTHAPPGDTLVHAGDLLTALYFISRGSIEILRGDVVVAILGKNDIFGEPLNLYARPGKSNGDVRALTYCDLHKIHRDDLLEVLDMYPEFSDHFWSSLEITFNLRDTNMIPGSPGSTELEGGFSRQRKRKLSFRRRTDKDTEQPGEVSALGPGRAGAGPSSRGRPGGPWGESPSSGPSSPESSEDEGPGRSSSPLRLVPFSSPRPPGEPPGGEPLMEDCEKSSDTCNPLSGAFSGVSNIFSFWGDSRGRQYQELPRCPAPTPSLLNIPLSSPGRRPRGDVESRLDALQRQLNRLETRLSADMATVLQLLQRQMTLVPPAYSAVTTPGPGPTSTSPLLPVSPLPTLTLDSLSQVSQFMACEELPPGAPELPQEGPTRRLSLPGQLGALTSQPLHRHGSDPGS

As for `COc1ccc(C(=O)Nc2ccccc2)cc1[N+](=O)[O-]`, the figures for the Potency in [1], in [2] and in [12] were more than 92 µM, more than 92 µM and 33.5 µM (active), respectively. Also, the Potency entry in test [3], in [6], in [7], in test [8], in test [9] and in test [13] was “inactive” in each case. In addition, the Potency result in test [14] and in [15] was “inactive” in each case. For the same compound, the compound was called inactive in test [4]. Moreover, the results for the activation in test [5], in test [10] and in [11] were -1.05%, -6.78% and 1.42%, respectively.

Turning to `CC(=O)OC1CC(C)OC(C)O1` (stereo not given), the Potency is more than 92 µM in test [1], more than 92 µM in test [2] and 61.1 µM (active) in [18]. The Potency entry in [16], in test [3], in test [17], in test [8], in test [9] and in test [12] was “inactive” throughout. Further, the Potency result in test [13], in test [14] and in test [15] was “inactive” in each case. Further, the outcome in [4] and in test [19] was inactive. In addition, the activation is 0.225% and -13.7% in test [5]; -0.185% and -2.01% in test [11].

With `C/C(Cl)=C/CCl`, the Potency in test [1] and in test [2] was more than 92 µM each time. For the same compound, the activity change, negative = cytotoxicity in [20] is -23.5%. Also, the Potency result in test [16], in [3], in test [17], in [8], in test [9] and in test [12] was “inactive” throughout. For the same compound, the Potency entry in [13], in [14] and in test [15] was “inactive” in each case. For the same compound, the call in [4] and in test [19] was inactive. Besides, the activation in [10] was -4.9%.

As to `OCC(CBr)(CBr)CBr`, the Potency in test [1] and in test [2] was more than 92 µM throughout. For the same compound, the Potency result in [16], in test [3], in test [17], in [6], in test [7] and in [8] was “inactive” each time. Also, the Potency result in [9], in test [18], in test [12], in test [13] and in [15] was “inactive” each time. Also, the activation is 0.0544% in test [5], 0.524% in test [10] and 0.264% in test [11].

On to `OC1CCCCC1`, for which the Potency in test [1] and in test [2] was more than 92 µM throughout. Besides, the activity change, negative = cytotoxicity in test [20] is -12.6%. For the same compound, the Potency entry in [16], in [3], in test [17], in [6], in [7] and in test [8] was “inactive” each time. Further, the Potency entry in test [9], in [18], in [13], in test [14] and in test [15] was “inactive” each time. Besides, the compound was classed as inactive in test [4] and in [19]. Besides, the activation in [5] is -3.35%; in test [10] it was -2.93%.

Turning to `COc1cc(-c2ccc(N=C=O)c(OC)c2)ccc1N=C=O`, the Potency in test [1] is more than 92 µM; in test [2], more than 92 µM; in [17], 12.6 µM (active); in test [18] it was 2.37 µM (active). Moreover, the Potency result in test [16], in [3], in test [6], in test [7], in [8] and in test [9] was “inactive” in each case. Moreover, in test [15], the Potency result is “inactive”. Moreover, the compound was called inactive in test [4] and in [19].

In the case of `CC(C)S`, the Potency in test [1] and in test [2] was more than 92 µM each time. Further, the activity change, negative = cytotoxicity in test [20] was -8.42%. Besides, the Potency entry in test [16], in test [3], in [6], in test [7], in test [8] and in test [9] was “inactive” throughout. The Potency entry in test [12], in [13] and in test [15] was “inactive” throughout. Besides, the result in [4] and in test [19] was inactive. Moreover, the values for the activation in test [5], in test [10] and in [11] were 2.41%, -1.26% and -0.169%, respectively.
